Only some compounds are listed: those with a hit (about 11% of all), similar ones and a draw of the others.
L3MBTL1 inh: qHTS Assay for the Inhibitors of L3MBTL1; AlphaScreen L3MBTL1–H3K9me1 peptide binding; Potency, µM (titrated, usually from 57.1 µM), for the others: at the top dose activity, negative = inhibition, usual class: inhibitors; AID 485360, 2010; Lethal(3)malignant brain tumor-like protein 1 (Homo sapiens), Q9Y468; 230,000 compounds, 0.66% hits; also: % is scaled to controls: 0 for no effect and ±100 for the full control effect; nearly all actives have a fitted effect of over 60% in size
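AlphaScreen assay: L3MBTL1 (50 nM final) was preincubated 30 min at room temperature with biotinylated H3(1-15)K9me1 peptide (75 nM final), then 30 min with library compounds; streptavidin donor and nickel chelate acceptor beads (10 ug/mL final) added, 30 min dark.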
HP1b binding inh: HTS for Inhibitors of HP1-beta Chromodomain Interactions with Methylated Histone Tails; AlphaScreen HP1-beta / biotin-H3K9me3 peptide binding; 390,000 compounds, 0.56% hits; Potency, µM (series often up to 114 µM), inactives show top-dose activity change, negative = inhibition, usual class: inhibitors; Chromobox protein homolog 1 (Homo sapiens), P83916; AID 540317, 2011; also: nearly all actives have a fitted effect of over 70% in size
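Compound inhibition of the preformed complex between 50 nM HP1-beta and 50 nM biotinylated H3K9me3 peptide was read by AlphaScreen. Buffer was PBS pH 7.4 with 0.01% Tween-20. Incubations ran 30 min at room temperature, with 10 ug/mL donor/acceptor beads.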
JMJD2A Tudor inh: qHTS Assay for Inhibitors of JMJD2A-Tudor Domain | Lysine-specific demethylase 4A (Homo sapiens), O75164 | AlphaScreen JMJD2A-Tudor / H3K4me3 peptide binding | Potency, µM (highest dose often 114 µM), for inactives: at the top dose activity change, negative = inhibition, usual class: inhibitors | 390,000 compounds, 4.4% hits | AID 504339, 2011; also: % is scaled to controls: 0 for no effect and ±100 for the full control effect; nearly all actives have a fitted effect of over 50% in size
BAZ2B inh: qHTS Assay for Inhibitors of BAZ2B. Bromodomain adjacent to zinc finger domain protein 2B (Homo sapiens), Q9UIF8. 360,000 compounds, 4.4% hits. AID 504333, 2011. Potency, µM (highest dose often 114 µM), inactives show at the highest dose activity change, negative = inhibition, usual class: inhibitors. AlphaScreen BAZ2B-H3K14Ac peptide displacement; also: % is scaled to controls: 0 for no effect and ±100 for the full control effect; nearly all actives have a fitted effect of over 60% in size
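BAZ2B 50 nM plus b-H3(5-23)K14Ac 50 nM, PBS pH 7.4/0.01% Tween-20, 30 min RT; compound added (max 110 uM), 30 min RT; streptavidin donor/Ni-chelate acceptor beads 10 ug/mL final, 20 min dark; AlphaScreen read.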
G9a block: qHTS Assay for Inhibitors of Histone Lysine Methyltransferase G9a | 350,000 compounds, 8.8% hits | AID 504332, 2011 | Potency, µM (series often up to 102 µM), inactives show top-dose activity, negative = inhibition, most hits filed as inhibitors | Histone-lysine N-methyltransferase EHMT2 (Homo sapiens), Q96KQ7 | G9a H3K9 monomethylation, AlphaScreen, 2 h; also: % is scaled to controls: 0 for no effect and ±100 for the full control effect; nearly all actives have a fitted effect of over 75% in size
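Enzyme 20 nM + cpd, 15 min RT; add b-H3K9 pep 500 nM / SAM 20 uM; 2 h RT; anti-H3K9me1 Ab 0.5 ug/mL + SA donor / anti-rabbit acceptor beads 20 ug/mL each, 10 min; AlphaScreen read.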
The depositor's hits bear a star; ? = inconclusive; . = no result given; [ ] = another dose, or the depositor's remark. Calls follow the shape of the dose curve; as a rule, active = well fitted inhibition curve with a large enough effect; inconclusive = small, poorly fitted or top-dose-only effect; inactive = no such curve, though single readings can be large or run the other way. Potency is read from the fitted curve at half-maximal effect.

SMILES | L3MBTL1 inh | HP1b binding inh | JMJD2A Tudor inh | BAZ2B inh | G9a block
CCOc1ccc(NC(=O)CN2CCN(C(=O)c3ccco3)CC2)cc1S(=O)(=O)N1CCCC1 | -1% | 20% | -10% | -4% | 9%[12.7 µM]
COc1ccc(C2Nc3ccccc3C(=O)N2c2ccc(Cl)cc2)cc1COc1ccc(NC(C)=O)cc1 (centres undefined) | . | 19%[57 µM] | -24%[57.1 µM] | . | .
c1ccc(C(NCc2cccnc2)(c2ccccc2)c2ccccc2)cc1 | . | . | . | . | -32%[59 µM]
COc1cccc(C(=O)N/N=C/c2ccc(OC)c(COc3ccccc3C(N)=O)c2)c1 | . | 31% | -22% | -2% | 63%
CN(C(=O)COC(=O)c1ccc2c(c1)NC(=O)CS2)C1CCS(=O)(=O)C1 (centres undefined) | 1% | 16% | -5% | 6% | 50µM*
Cc1ccc2nc(-c3ccc(NC(=O)CCN4C(=O)c5ccccc5C4=O)cc3)sc2c1 | 1% | 33% | -8% | -19% | 45µM*
CC1CCN(Cc2c(C(=O)O)nnn2-c2nonc2N)CC1 | 7% | 30% | -16% | ? | 50µM*
O=S(=O)(O)c1cc(Cl)cc(N=Nc2ccc(O)cc2O)c1O | . | ? | 20µM* | . | .
COc1ccc(N2CCN(C(=O)c3sc4nc(-c5ccc(F)cc5)cn4c3C)CC2)cc1 | -1% | 62% | -10% | 6% | ?
COc1cccc(-n2c(=O)c3sc4ccccc4c3n(CC(=O)Nc3ccccc3OC)c2=O)c1 | . | 18% | -19% | ? | ?
CC(=O)Nc1c(C)nn(-c2ccccc2)c1N1CCC(C(=O)Nc2ccccc2F)CC1 | . | 17%[57 µM] | -22% | 7% | 5%[59 µM]
c1cc2c(cc1C1CCCCC1)c1c3n2CCN=C3CCC1 | 8% | -10% | ? | 0% | ?
FC(F)(F)c1cccc(N2CCN(c3nc4ccccc4n4cnnc34)CC2)c1 | . | 41% | -7% | 2% | 6%[59 µM]
Cc1ccccc1NC(=S)Nc1cccc2cnccc12 | -19% | -18% | -22% | -13% | 1.8µM*
COc1ccc(S(=O)(=O)c2c(SC)nn(CC(=O)Nc3cccc(C)c3C)c2N)cc1 | . | 12% | -17% | -13% | -3%[59 µM]
O=C(NC1CCCCC1)c1n[nH]c2c1CC(c1ccccc1)CC2 (centres undefined) | -1% | 21% | -20% | -3% | -11%[2.33 µM]
O=C(Cn1nnc(-c2cccc(C(F)(F)F)c2)n1)NCc1ccc(F)cc1 | . | 4% | -10% | -20% | -21%[59 µM]
CC(C)n1c(=O)[nH][nH]c1=S | 2% | 13µM* | 8.9µM* | 50µM* | 0.89µM*
CC(C)(C)c1ccc(OCC(O)CN2CCN(c3ccccn3)CC2)cc1 (centres undefined) | . | 40% | 8% | ? | 50µM*
CC(NC(=O)/C(C#N)=C/c1ccc(OCC(=O)O)cc1)c1ccccc1 (centres undefined) | -10% | 25% | -13% | 5%[57.1 µM] | .
Cc1cccc(C2N(c3ccc(F)cc3)C(=O)C3CCCN32)c1 (centres undefined) | . | 50% | -8% | . | .
Cc1nc2sc(C(c3ccco3)N3CC(C)OC(C)C3)c(O)n2n1 (centres undefined) | 37% | 34% | -21% | 1% | 25µM*
CC1CCc2sc(C(=O)Nc3ccc(N4CCOCC4)cc3)cc2C1 (centres undefined) | -2% | ? | ? | ? | 32µM*
COc1ccccc1C(=O)NC(=S)Nc1ccc(N2CCCC2)cc1 | -1% | ? | ? | 1% | 45µM*
Cc1ccccc1CN1CCN(S(=O)(=O)c2ccc(Cl)s2)CC1 | . | 111% | 47% | 12% | 35%
SMILES | L3MBTL1 inh | HP1b binding inh | JMJD2A Tudor inh | BAZ2B inh | G9a block
COc1ccc(OC)c(C2CC(=O)Nc3c2c(=O)n(C)c2ncnn32)c1 (centres undefined) | . | -11% | -15% | ? | -28%[59 µM]
CCOc1ccc(C(=O)NC(=S)Nc2ccc(N3CCC(C)CC3)cc2)cc1[N+](=O)[O-] | -36% | -32% | ? | ? | 10µM*
CCOc1ccccc1C(=O)N(Cc1cc(OC)c(OC)c(OC)c1)c1ccccn1 | . | 36% | -8% | -2% | 0%[59 µM]
CC(C)Oc1ccc(C(=O)Nc2ccc3c(c2)n(C)c(=O)n3C)cc1 | 3% | 49% | -9% | ? | -2%
CCOc1ccc(C(=S)N2CCCC2)c(OCC)c1 | -5% | -21% | -23% | -20% | 10µM*
O=C1C([N+](=O)[O-])=C(O)c2cccc3cccc1c23 | . | . | . | 45µM* | 1.3µM*
CCC(c1nnnn1Cc1ccccc1)N1CCN(C(=O)c2ccco2)CC1 (centres undefined) | -12% | 24% | 17% | 15% | 79µM*
CCOc1ccc(NC(=O)CN2CCN(CC(=O)Nc3ccc(C(=O)OC)cc3)CC2)cc1 | 3% | 26% | 0% | 9% | 32µM*
Cc1nc(SCC(=O)NC2(C#N)CCCC2)n(CC(C)C)c1C | -7% | 19% | -14% | -2% | 40µM*
COc1ccccc1CNC(=O)CCCN1C(=O)CSc2c1c(C)nn2-c1ccccc1 | . | 48% | -23% | -14% | -1%[59 µM]
O=[N+]([O-])c1ccc(/C=N/Nc2nc(N3CCCCCC3)nc(N3CCCCCC3)n2)o1 | -21% | -25% | ? | ? | 10µM*
COc1ccc(S(=O)(=O)N(C(=O)c2ccco2)c2cc3sc(=O)oc3c3ccccc23)cc1 | -9% | ? | ? | ? | 1.4µM*
CC(=O)Nc1ccc(S(=O)(=O)N2CCN(Cc3ccccc3[N+](=O)[O-])CC2)cc1 | . | 11% | -29% | -32% | ?
O=C1CCc2cc(S(=O)(=O)Nc3cccc(F)c3)ccc2N1 | . | . | -17% | . | .
Cc1cccn2cc(-c3cc4ccccc4oc3=O)nc12 | 60% | -13% | 89µM* | -9% | .
COc1ccc(OC)c(NC(=O)Cn2c(=O)n(-c3ccc(Cl)cc3)c(=O)c3c(C)c(C)sc32)c1 | . | 32% | 4% | 2% | 5%[59 µM]
Oc1ccccc1C=NN=C1c2ccccc2-c2ccccc21 | . | 45µM* | 16µM* | . | .
CSc1ccc2c(c1)N(CC[C@H]1CCCCN1C)c1ccccc1S2 | . | . | . | . | 11µM*
COc1ccc(NC(=O)CN(C)S(=O)(=O)c2ccc(Cl)cc2)c([N+](=O)[O-])c1 | 4% | 4% | -15% | 7% | .
COc1ccc(NC(=S)NNC(=O)c2cccs2)cc1 | 8% | 7% | -11% | -2% | 40µM*
Cc1nnc(NC(=O)c2cc(-c3ccco3)nc3ccccc23)s1 | 6.3µM* | . | . | 40µM* | 40µM*
COc1ccc([N+](=O)[O-])cc1NCc1ccccc1 | 47% | 123% | 42%[57.1 µM] | 22% | 97%[59 µM]
COc1ccc(/C([O-])=C(/C(=S)Nc2ccc(C)c(C)c2)n2c[n+](C)c3ccccc32)cc1OC | -7% | -2% | -26% | -36% | 45µM*
COc1ccc2[nH]c(=O)c(C(c3nnnn3CC3CCCO3)N3CCc4ccccc4C3)cc2c1 (centres undefined) | -6% | 38% | -16% | -39% | ?

Source: PubChem BioAssay
